Results taken from the supplement of paper PMC12636033.
± gives the standard deviation of the averaged measurements. Over roughly 33,000 sequences, “E-score (rank enrichment, -0.5 to 0.5)” has its median near -0.0075; the highest 2% begin near 0.23. This excerpt belongs to a sample that is enriched for the highest values.

System: WT Max(13-93) synthetic (M65Nle)
Experiment: PBM 8-mer E-score (E-score (rank enrichment, -0.5 to 0.5)); higher = stronger preferential binding
Method: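 Protein binding microarray (universal PBM chip covering all 10-mers in fixed probe flanks) with chemically synthesized human Max(13-93) bHLH-LZ analogs (not full-length Max) bearing noncanonical residues (hArg, Tha, Aib, Nle at 65) and aromatic Cys staples. Read-out per 8-mer (and its reverse complement): E-score (rank-based enrichment, -0.5 to 0.5) and Z-score of median probe intensity.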

| Sequence | PBM 8-mer E-score |
| --- | --- |
| CCAGCCCA | -0.176 ± 0.14 |
| TGCCACAA | -0.0153 ± 0.13 |
| CGAGCTGC | -0.214 ± 0.048 |
| AGGTGGGG | 0.0712 ± 0.15 |
| CGATTAGC | -0.18 ± 0.11 |
| ATCACACC | 0.0527 ± 0.072 |
| ATTTCCTA | 0.135 ± 0.027 |
| GATGCACA | -0.00554 ± 0.026 |
| AAATATAA | 0.24 ± 0.048 |
| CGTATTCC | -0.096 ± 0.036 |
| CGCGACAC | 0.045 ± 0.063 |
| ACTACCAT | 0.0905 ± 0.098 |
| ATGTTTTG | 0.24 ± 0.066 |
| AAACAAGT | 0.0146 ± 0.12 |
| CGCCAACC | -0.101 ± 0.11 |
| AACATAAG | 0.097 ± 0.013 |
| CTAGGTAA | -0.0715 ± 0.093 |
| GATCCACC | -0.171 ± 0.058 |
| ACATGTTA | 0.267 ± 0.008 |
| AAGTGATG | 0.0833 ± 0.02 |
| ACCATGCC | 0.00171 ± 0.051 |
| ATGTTTCC | 0.225 ± 0.092 |

| Sequence | PBM 8-mer E-score |
| --- | --- |
| AATGTGCC | -0.0182 ± 0.064 |
| TAAACATA | 0.299 ± 0.0097 |
| GGAGCTTA | -0.168 ± 0.098 |
| ATACGCAG | -0.0132 ± 0.082 |
| ACGTGAAG | 0.0785 ± 0.02 |
| CAATCACG | 0.274 ± 0.05 |
| AATATACT | 0.104 ± 0.069 |
| GCTTTTTA | 0.237 ± 0.16 |
| AAATTCGG | 0.0747 ± 0.038 |
| CGAATAAA | 0.0742 ± 0.027 |
| AGAGCTAG | -0.0196 ± 0.051 |
| CACAGGTA | 0.11 ± 0.061 |
| CTGCTGTA | -0.271 ± 0.066 |
| ACGTGCTC | 0.298 ± 0.013 |
| GCATAGTA | 0.0884 ± 0.0015 |
| TTAGAGAA | -0.00786 ± 0.18 |
| AGATAATA | 0.131 ± 0.045 |
| CACATTCA | 0.111 ± 0.11 |
| CTGCGAAC | -0.0246 ± 0.099 |
| CCCACATC | -0.1 ± 0.063 |
| AATCATGC | 0.168 ± 0.0099 |
| ATAAAATA | 0.244 ± 0.0078 |

| Sequence | PBM 8-mer E-score |
| --- | --- |
| ATAAATAA | 0.157 ± 0.031 |
| AACACGCC | 0.0311 ± 0.14 |
| AAACATAT | 0.144 ± 0.0056 |
| CTCGGCTC | -0.235 ± 0.028 |
| CCGTCTAC | 0.0424 ± 0.084 |
| CAAACACA | 0.2434 ± 0.00028 |
| AACAAAAT | 0.301 ± 0.016 |
| CTGAAGCC | -0.13 ± 0.039 |
| CCGTGACC | -0.23 ± 0.064 |
| GGTATACA | 0.0958 ± 0.069 |
| AACGGTAC | 0.0818 ± 0.035 |
| CTAGACGC | -0.0678 ± 0.01 |
| CATAAATA | 0.313 ± 0.0091 |
| GAAACATA | 0.27 ± 0.089 |
| CTACGGGA | 0.0112 ± 0.028 |
| AACACGTC | 0.0692 ± 0.09 |
| GTCAAGAA | 0.12 ± 0.082 |
| AGACGTCG | -0.117 ± 0.066 |
| CTACCCGC | -0.143 ± 0.13 |
| AGGCGCTG | -0.0811 ± 0.026 |
| CTACATAA | 0.0655 ± 0.2 |
| AATAGGTA | 0.195 ± 0.0039 |

| Sequence | PBM 8-mer E-score |
| --- | --- |
| ATGTGTCA | 0.175 ± 0.069 |
| GATTCCAC | -0.0239 ± 0.16 |
| AGGCCCAA | -0.118 ± 0.037 |
| GTGATGTA | 0.239 ± 0.0057 |
| ATGCGATG | 0.054 ± 0.083 |
| AGGGTGTG | 0.0713 ± 0.066 |
| GGTCCCAC | -0.0853 ± 0.11 |
| ACATGTCG | 0.14 ± 0.052 |
| CACACAAA | 0.103 ± 0.13 |
| CCAGAATA | -0.0319 ± 0.024 |
| CCAGGAGC | -0.312 ± 0.0027 |
| GTGTGATA | 0.161 ± 0.094 |
| TCGGGAGA | -0.0551 ± 0.06 |
| AACTACAC | 0.282 ± 0.02 |
| CACGCGCA | 0.149 ± 0.079 |
| ATATTAAA | 0.24 ± 0.03 |
| TGGTAAAA | 0.0895 ± 0.03 |
| CGGCAACA | -0.15 ± 0.01 |
| AAGAAATG | 0.101 ± 0.04 |
| ACGTGAGG | 0.1604 ± 0.0013 |
